From PubChem BioAssay AID2613 (National Center for Advancing Translational Sciences (NCATS), 2010)
Results filed as inconclusive are left out. Where a call stands in place of a potency, no number is given. Activity calls are given as the source filed them. The call rests on the fitted dose curve; in most records, active means well fitted inhibition curve with a large enough effect; inconclusive means small, poorly fitted or top-dose-only effect; inactive means flat fitted curve, though single readings scatter.

These molecules were tested against Lysosomal acid glucosylceramidase (Homo sapiens) (UniProt P04062) (assay: qHTS Assay for Inhibitors and Activators of N370S glucocerebrosidase as a Potential Chaperone Treatment of Gaucher Disease: Activity in N370S Spleen Homogenate Using a Red Fluorescent Substrate). Conditions: red fluorogenic substrate; series mostly up to 49.6 µM.
Chain of Lysosomal acid glucosylceramidase (Homo sapiens) (P04062 whole entry N409S): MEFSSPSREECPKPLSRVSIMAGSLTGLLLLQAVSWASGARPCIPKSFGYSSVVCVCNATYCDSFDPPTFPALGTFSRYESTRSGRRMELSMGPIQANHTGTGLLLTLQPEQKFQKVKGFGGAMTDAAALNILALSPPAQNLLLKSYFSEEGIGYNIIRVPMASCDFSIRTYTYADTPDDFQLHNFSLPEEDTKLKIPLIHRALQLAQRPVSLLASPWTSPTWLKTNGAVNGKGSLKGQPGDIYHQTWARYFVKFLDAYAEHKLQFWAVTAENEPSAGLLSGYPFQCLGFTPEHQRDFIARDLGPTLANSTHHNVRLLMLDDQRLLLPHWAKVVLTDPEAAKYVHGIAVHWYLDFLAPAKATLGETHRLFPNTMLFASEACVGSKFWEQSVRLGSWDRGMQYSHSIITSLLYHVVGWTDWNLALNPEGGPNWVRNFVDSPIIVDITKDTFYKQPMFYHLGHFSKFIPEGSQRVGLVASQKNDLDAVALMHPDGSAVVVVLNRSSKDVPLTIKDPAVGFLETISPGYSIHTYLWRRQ
Text: NIH Chemical Genomics Center [NCGC]
NIH Molecular Libraries Probe Production Centers Network [MLPCN]
Assay Submitter (PI): Wei Zheng
Glucocerebrosidase (GC) catalyzes the hydrolysis of beta-glucocerebroside to glucose and ceramide in lysosomes. Mutations in the glucocerebrosidase gene result in Gaucher disease, an autosomal recessive lysosomal storage disorder. Many of the mutations encountered in patients with Gaucher disease are missense alterations that may cause misfolding, decreased stability and/or mistrafficking of this lysosomal protein. […] These inhibitors include iminosugar analogs and three non-iminosugar inhibitors identified from a previous HTS of 62,000 compounds with the wild type recombinant enzyme. However, the enhancement of enzyme activity by the chaperone action of an enzyme inhibitor must be balanced against the direct inhibition of the enzyme. An enzyme activator could also function as a chaperone by binding to the enzyme and helping to correct its misfolding and mistrafficking. While activators for GC have not yet been identified, they may have better therapeutic potential than inhibitors. Therefore the discovery and development of chemical activators may provide a new strategy for the chaperone therapy.
We have optimized a new assay using N370S mutant GC derived from the spleen of a Gaucher patient. […] In addition, the MLPCN compound library has expanded, which increases the chance of finding new and better probes.
This confirmation assay tests for compound activity in spleen homogenate from a patient homozygous for the N370S mutation using an alternate resorufin-based substrate.
NCGC Assay Protocol Summary:
This is a fluorogenic enzyme assay with resorufin-beta-D-glucopyranoside as the substrate and mutant N370S glucocerebrosidase from human spleen homogenate as the enzyme preparation. Upon the hydrolysis of this fluorogenic substrate, the resulting product, […] which can be detected by a standard fluorescence plate reader. Data were normalized to the controls for basal activity (without enzyme) and 100% activity (with enzyme). The AC50 values were determined from concentration-response data modeled with the standard Hill equation.
Assay buffer: 50 mM citric acid (titrated with potassium phosphate to pH 5.0), 100 mM potassium chloride, 10 mM sodium chloride, 1 mM magnesium chloride, 0.01% Tween-20.
1536-well assay protocol:
(1) Add 2 ul/well of spleen homogenate (27 ug final)
(2) Add 23 nL compounds in DMSO solution. The final titration was 0.5 nM to 58 uM.
(3) Add 2 ul of substrate (1 mM final)
(4) Incubate at 37C for 40 min.
(5) Add 2 ul stop solution (1M NaOH and 1M Glycine mixture, pH 10)
(6) Detect the assay plate in a ViewLux plate reader (PerkinElmer) with Ex=365 nm and Em=440nm.
Keywords: Glucocerebrosidase, beta-glucosidase, Gaucher Disease, pharmacological chaperone, chaperone therapy, high throughput screening, glucocerebrosidase inhibitor, MLSMR, MLSCN, NIH Roadmap, qHTS and NCGC

Row | Structure (SMILES) | Potency
1 | O=C(Nc1ccccc1)c1ccc(NS(=O)(=O)c2ccccc2)cc1 | inactive
2 | CCc1cc(C(=O)N/N=C/c2c(C)[nH]c3ccccc23)cs1 | inactive
3 | O=S(=O)(c1ccc(Cl)cc1)N1CCN(c2nc(-c3cccs3)nc3ccccc23)CC1 | 891 nM (active)
4 | O=C(CSc1nccc(-c2cccs2)n1)Nc1cccc(Cl)c1 | inactive
5 | Cc1cc(N2CCOCC2)nc2ccc(NC(=O)CCC3CCCC3)cc12 | 15800 nM (active)
6 | COc1cccc(NC(=O)CSc2nc3ccccc3c(=O)n2Cc2cccs2)c1 | inactive
7 | Cc1ccc(C)c(N2CCN(C(=O)CCC(=O)Nc3ccc4nc(N5CCOCC5)cc(C)c4c3)CC2)c1 | 15800 nM (active)
8 | CCN(CC)c1ccc(C(=O)Nc2ccc3nc(N4CCOCC4)cc(C)c3c2)cc1 | 15800 nM (active)
9 | Cc1cc(N2CCOCC2)nc2ccc(NC(=O)c3ccco3)cc12 | inactive
10 | O=c1cc(N2CCCCC2)c(-c2ccccc2)nn1Cc1c(Cl)cccc1Cl | inactive
11 | O=C(Nc1cc(Br)ccc1O)c1cnn2c(C(F)F)cc(C3CC3)nc12 | inactive
12 | Oc1ccccc1Nc1nc(NCC2CCCO2)c2ccccc2n1 (centres undefined) | inactive
13 | COC(=O)c1ccccc1NC(=O)c1ccc2c(c1)C(=O)N(Cc1ccccc1)C2=O | inactive
14 | Cc1cc(C)cc(N(CC(=O)NC2CCCCCC2)S(=O)(=O)c2c(C)[nH]c(=O)[nH]c2=O)c1 | 794 nM (active)
15 | O=C(Nc1nccs1)c1ccc(NS(=O)(=O)c2ccc(Cl)cc2)cc1 | inactive
16 | CCCC1CCC(C(=O)Nc2ccc3nc(N4CCOCC4)cc(C)c3c2)CC1 (centres undefined) | 562 nM (active)
17 | CC(=O)Nc1ccc(NC(=O)COc2ccccc2C(=O)Nc2cccc(Cl)c2Cl)cc1 | inactive
18 | COc1ccccc1C(=O)COC(=O)c1ccccc1OCC(=O)Nc1ccc(SC(F)F)cc1 | inactive
19 | CCCCNC(=O)c1ccc(NS(=O)(=O)c2ccccc2)cc1 | inactive
20 | N#Cc1ccccc1Sc1ccccc1C(=O)OCC(=O)NC12CC3CC(CC(C3)C1)C2 | inactive
21 | Cc1ccc(NC(=O)COc2ccccc2C(=O)Nc2ccccc2)cc1Cl | inactive
22 | Cc1cccc(/C=N/NC(=O)NC23CC4CC(CC(C4)C2)C3)n1 | inactive
23 | O=C(COc1ccccc1C(=O)c1cnn(-c2ccccc2)c1)Nc1ccccc1 | inactive
24 | COc1cccc(CN(C)c2nc(-c3cccs3)nc3ccccc23)c1 | 2510 nM (active)
